Inconclusive results are not listed. Activity calls are given as the source filed them. Unless noted, calls follow the shape of the dose curve; as a rule, active = well fitted curve in either direction with a large enough effect (not every such curve was filed as active); inconclusive = small, poorly fitted or top-dose-only effect, or another doubt; inactive = flat fitted curve, though single readings scatter.
Key:
[1] = molecular target: Lysosomal acid glucosylceramidase (Homo sapiens) (UniProt P04062); assay: Glucocerebrosidase-p2 (AID 348; in the data active = potency below about 10 µM; also: potency is read from the fitted curve at half-maximal effect); settings: purified GBA, blue fluorogenic substrate, 40 min
Chain of Lysosomal acid glucosylceramidase (Homo sapiens) (P04062 whole entry, looked up): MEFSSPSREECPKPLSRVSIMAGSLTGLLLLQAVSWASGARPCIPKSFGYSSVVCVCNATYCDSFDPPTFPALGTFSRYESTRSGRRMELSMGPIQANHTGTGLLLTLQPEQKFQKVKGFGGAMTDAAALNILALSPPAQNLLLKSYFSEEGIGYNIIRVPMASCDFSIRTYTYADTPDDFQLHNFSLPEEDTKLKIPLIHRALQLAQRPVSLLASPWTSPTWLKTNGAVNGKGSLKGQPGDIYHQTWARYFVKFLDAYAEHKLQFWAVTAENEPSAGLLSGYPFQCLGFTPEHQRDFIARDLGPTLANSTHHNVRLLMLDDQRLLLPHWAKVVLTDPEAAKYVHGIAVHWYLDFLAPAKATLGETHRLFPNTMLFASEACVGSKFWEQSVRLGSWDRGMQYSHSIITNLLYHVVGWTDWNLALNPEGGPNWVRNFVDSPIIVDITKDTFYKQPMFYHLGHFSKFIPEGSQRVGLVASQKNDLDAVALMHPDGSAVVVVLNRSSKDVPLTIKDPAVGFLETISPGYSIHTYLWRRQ
How it was run: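 Normal human glucocerebrosidase (0.2 nM) with blue fluorogenic substrate (80 uM final) in citrate/phosphate pH 5.9 with 10mM sodium taurocholate, 0.01% tween-20; 40 min RT, NaOH/glycine stop; fluorescence Ex 365/Em 440; AC50 from a titration from 0.6 nM upwards.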

[2] = AP1 Signaling Pathway (AID 357); settings: ME-180 AP-1-bla reporter, EGF-induced, beta-lactamase ratio, 5 h; at 7.69 µM (top of the series) unless noted;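 also: ME-180 reporter cells stimulated with EGF at its EC50 level; % is scaled to controls: 0 for no effect and ±100 for the full control effect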
How it was run: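 First, ME-180 AP-1-bla cells were cultured overnight at 37 °C in low-serum Opti-MEM. Next, titrated compounds with EC50 EGF were incubated 5 hours. Finally, CCF4 was added for 2.5 hours and the 460/530 nm ratio recorded.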

[3] = molecular target: Cytochrome P450 1A2 (Homo sapiens) (UniProt P05177); assay: p450-cyp1a2 (AID 410; calls by dose curve; also: potency is read from the fitted curve at half-maximal effect;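 as to activity change, negative = inhibition: -100% = full effect of reference inhibitor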); settings: recombinant CYP1A2, luciferin-ME demethylation, luminescence; series mostly up to 11.4 µM
Chain of Cytochrome P450 1A2 (Homo sapiens) (P05177 whole entry, looked up): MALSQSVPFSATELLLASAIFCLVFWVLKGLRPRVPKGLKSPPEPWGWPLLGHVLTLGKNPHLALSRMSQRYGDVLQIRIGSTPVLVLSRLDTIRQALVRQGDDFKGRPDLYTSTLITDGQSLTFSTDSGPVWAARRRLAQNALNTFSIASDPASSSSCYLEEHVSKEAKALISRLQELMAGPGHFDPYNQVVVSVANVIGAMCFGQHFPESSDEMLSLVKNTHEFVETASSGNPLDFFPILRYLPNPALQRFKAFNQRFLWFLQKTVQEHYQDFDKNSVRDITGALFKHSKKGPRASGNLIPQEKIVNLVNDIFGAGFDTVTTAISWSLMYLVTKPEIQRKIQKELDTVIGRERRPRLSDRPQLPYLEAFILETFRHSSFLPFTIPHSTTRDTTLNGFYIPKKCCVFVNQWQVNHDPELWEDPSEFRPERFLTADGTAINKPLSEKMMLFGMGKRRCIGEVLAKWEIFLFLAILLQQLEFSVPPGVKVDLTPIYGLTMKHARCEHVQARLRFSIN
How it was run: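 20nM CYP1A2, 100uM Luciferin-ME (=Km), 100mM KPO4; cpd 10 min RT; +NADPH regen, 60 min RT; stop/detect 20 min; luminescence. Normalized to furafylline 57 uM = full inhibition.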

[4] = NFAT Signaling Pathway (AID 444); settings: Jurkat NFAT-bla M1, carbachol, beta-lactamase ratio, 5 h; at 7.69 µM (top of the series) unless noted;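 also: carbachol stimulus at about its EC50 of 1 µM final; % is scaled to controls: 0 for no effect and ±100 for the full control effect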
How it was run: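 Read-out: CCF4 FRET ratio (460 nm/530 nm) after 1 h RT dye loading, used for %activity and AC50 from titration series. Cells: Jurkat NFAT-β-lactamase/M1 line, treated with compound plus 1 uM carbachol for 5 h, 37 °C.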

[5] = Stat Signaling Pathway (AID 446); settings: ME-180 (cervical carcinoma) SIE beta-lactamase reporter, IL-6 stimulated, 5 h; at 7.69 µM (top of the series) unless noted;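 also: ME-180 cervical cancer cells given 40 pM IL-6 alongside compound; SIE-controlled beta-lactamase reporter measured as 460/530 nm FRET emission ratio; % is scaled to controls: 0 for no effect and ±100 for the full control effect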
How it was run: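 Compound effects on IL-6-induced STAT reporter activity were measured in ME-180 cells. After overnight culture, cells were co-treated with 40 pM IL-6 for 5 hrs before beta-lactamase substrate loading at room temperature.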

[6] = molecular target: Glucocorticoid receptor (Homo sapiens) (UniProt P04150); assay: GR-GFP Redistribution (AID 450;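 active = compounds whose dose series gives a full or clear partial fitted curve of increased nuclear translocation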; also: potency is read from the fitted curve at half-maximal effect); settings: U2OS GR-GFP nuclear translocation, laser cytometry, 2 h
Chain of Glucocorticoid receptor (Homo sapiens) (P04150 whole entry, looked up, the tested form may be a part): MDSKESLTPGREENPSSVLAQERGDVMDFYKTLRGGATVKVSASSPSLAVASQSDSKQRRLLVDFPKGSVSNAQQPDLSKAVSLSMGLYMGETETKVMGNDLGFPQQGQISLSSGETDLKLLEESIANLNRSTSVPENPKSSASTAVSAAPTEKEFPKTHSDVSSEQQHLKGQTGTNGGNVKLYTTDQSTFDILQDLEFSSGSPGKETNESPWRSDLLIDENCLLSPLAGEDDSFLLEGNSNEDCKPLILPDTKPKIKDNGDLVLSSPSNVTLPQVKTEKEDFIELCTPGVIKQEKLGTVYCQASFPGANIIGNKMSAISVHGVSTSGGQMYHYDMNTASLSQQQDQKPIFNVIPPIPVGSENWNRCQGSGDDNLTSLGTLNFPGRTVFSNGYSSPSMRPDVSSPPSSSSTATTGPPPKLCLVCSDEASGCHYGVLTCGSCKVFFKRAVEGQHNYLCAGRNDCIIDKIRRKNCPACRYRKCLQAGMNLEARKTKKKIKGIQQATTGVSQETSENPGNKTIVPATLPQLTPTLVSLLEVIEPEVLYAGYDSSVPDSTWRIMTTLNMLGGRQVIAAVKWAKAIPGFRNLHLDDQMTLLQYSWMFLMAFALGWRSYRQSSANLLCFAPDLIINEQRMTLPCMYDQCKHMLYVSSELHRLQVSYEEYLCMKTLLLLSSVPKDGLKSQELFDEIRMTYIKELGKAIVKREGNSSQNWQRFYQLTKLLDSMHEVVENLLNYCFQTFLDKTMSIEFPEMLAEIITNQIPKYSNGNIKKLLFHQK

[7] = molecular target: Glucocorticoid receptor (Homo sapiens) (UniProt P04150); assay: GR-EFC Redistribution (AID 451; calls by dose curve; also: potency is read from the fitted curve at half-maximal effect); settings: CHO-K1 GR-EFC translocation, beta-gal luminescence, 2 h
How it was run: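 Translocation of GR-ED fusion to nuclear EA restores b-gal, read by luminescence after 1 h room-temperature detection. Engineered CHO-K1 biosensor cells, 1,000/well, exposed 2 h at 37 C to titrations up to 46 uM final.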

[8] = molecular target: Mitogen-activated protein kinase 10 (Mus musculus) (UniProt Q61831); assay: JNK3 AlphaScreen Assay (AID 530); settings: JNK3 lysate, c-Jun phosphorylation; series mostly up to 11.4 µM;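 also: kinase came from lysate of stimulated human HepG2 cells; signal reports phosphorylation of biotinylated GST-cJun 1-79 at Ser73 with 10 µM ATP; % is scaled to controls: 0 for no effect and ±100 for the full control effect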
How it was run: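 Kinase buffer: 20 mM Tris-HCl pH 7.6, 10 mM MgCl2, 1 mM DTT, 0.1 mM Na3VO4, 0.01% Tween-20; ATP 10 uM. Substrate biotin-GST-cJun(1-79), enzyme from activated HepG2 lysates. Detection by Ser73 phospho-antibody AlphaScreen.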

[9] = molecular target: 3',5'-cyclic-AMP phosphodiesterase 4B (Homo sapiens) (UniProt Q07343); assay: qHTS Assay for Inhibitors of PDE-IV (AID 607; active = well fitted activation curve with a large enough effect in the main read-out, with a control signal flat, not every such curve was filed as active; also: % of control where 0% means no effect); settings: HEK293 ACTOne CNG channel cells, membrane potential fluorescence; series mostly up to 22.9 µM
Chain of 3',5'-cyclic-AMP phosphodiesterase 4B (Homo sapiens) (Q07343 whole entry, looked up): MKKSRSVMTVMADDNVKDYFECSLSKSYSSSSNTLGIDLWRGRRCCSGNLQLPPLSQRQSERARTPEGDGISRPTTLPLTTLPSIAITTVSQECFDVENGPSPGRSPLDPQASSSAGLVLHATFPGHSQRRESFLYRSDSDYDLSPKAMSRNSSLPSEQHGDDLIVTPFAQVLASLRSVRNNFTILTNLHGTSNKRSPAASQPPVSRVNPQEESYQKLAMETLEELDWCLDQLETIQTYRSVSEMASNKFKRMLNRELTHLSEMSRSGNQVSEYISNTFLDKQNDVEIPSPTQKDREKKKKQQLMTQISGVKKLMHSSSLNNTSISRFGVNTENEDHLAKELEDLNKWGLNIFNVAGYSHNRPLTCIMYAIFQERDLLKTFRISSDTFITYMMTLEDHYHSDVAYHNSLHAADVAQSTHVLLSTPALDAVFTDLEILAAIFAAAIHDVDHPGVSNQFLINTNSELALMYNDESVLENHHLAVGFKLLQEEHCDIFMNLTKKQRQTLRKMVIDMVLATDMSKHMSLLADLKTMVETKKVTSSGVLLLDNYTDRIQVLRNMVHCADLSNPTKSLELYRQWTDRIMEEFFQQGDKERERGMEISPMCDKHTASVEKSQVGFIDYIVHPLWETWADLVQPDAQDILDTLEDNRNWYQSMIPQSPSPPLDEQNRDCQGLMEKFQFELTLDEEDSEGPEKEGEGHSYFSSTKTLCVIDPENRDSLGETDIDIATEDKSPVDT
How it was run: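 ACTOne HEK293 cells carry a modified cAMP-gated CNG channel and express endogenous PDE4; plated 1000 cells/well, compounds up to 22.9 uM final. Membrane-potential dye fluorescence (ex 535/em 590) was read; parental cells received 10 uM forskolin + 100 uM RO 20-1724.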

O=C(O)CCSC1=NCCN1
inactive: Potency [1] > 11.4 µM | activity change, negative = inhibition [2] 1.39% | Potency [3] | activity change, negative = inhibition [4] 4.68% | activity, negative = inhibition [5] 6.09% | Potency [6] > 46 µM | Potency [7] > 9.22 µM | Potency [8] | Potency [9]

COc1ccc2[nH]c3cc4c(=O)c5cc(OC)ccc5[nH]c4cc3c(=O)c2c1
inactive: Potency [1] > 11.4 µM | activity change, negative = inhibition [2] -2.15% | activity change, negative = inhibition [3] -6% [at 2.29 µM] | activity change, negative = inhibition [4] -1.64% | activity, negative = inhibition [5] -1.86% | Potency [6] > 46 µM | Potency [7] > 9.22 µM | Potency [8] | Potency [9]

Nc1nc(N)c2[nH]c(CNc3ccc(C(=O)O)cc3)nc2n1
inactive: Potency [1] > 11.4 µM | activity change, negative = inhibition [2] -2.88% | Potency [3] | activity change, negative = inhibition [4] 23.3% | activity, negative = inhibition [5] -0.181% | Potency [6] > 46 µM | Potency [7] > 9.22 µM | Potency [8] | Potency [9]

O=C(O)CCC(=O)c1ccc2sc3ccccc3c2c1
inactive: Potency [1] > 11.4 µM | activity change, negative = inhibition [2] 3.02% | activity change, negative = inhibition [4] 7.45% | activity, negative = inhibition [5] -12.2% | Potency [6] > 46 µM | Potency [7] > 9.22 µM | Potency [8] | Potency [9]
active: Potency [3] 3.98 µM

O=C1Nc2ccccc2C1=Nc1ccc(S(=O)(=O)Nc2nccs2)cc1
inactive: Potency [1] > 11.4 µM | activity change, negative = inhibition [2] -7.86% | Potency [3] | activity change, negative = inhibition [4] 12.8% | activity, negative = inhibition [5] -9.11% | Potency [6] > 46 µM | Potency [7] > 9.22 µM | Potency [8] | Potency [9]

N[C@@H](Cc1[nH]nc2ccccc12)C(=O)O
inactive: Potency [1] > 11.4 µM | activity change, negative = inhibition [2] 5.54% | Potency [3] | activity change, negative = inhibition [4] -12.5% | activity, negative = inhibition [5] -0.642% | Potency [6] > 46 µM | Potency [7] > 9.22 µM | Potency [8] | Potency [9]

O=C(C[N+]1(c2ccccc2)CCOCC1)c1ccccc1
inactive: Potency [1] > 11.4 µM | activity change, negative = inhibition [2] -5.21% | activity change, negative = inhibition [4] 11.5% | activity, negative = inhibition [5] -5.59% | Potency [6] > 46 µM | Potency [7] > 9.22 µM | Potency [8] | Potency [9]
active: Potency [3] 3.98 µM

CN(C(=O)c1ccncc1)c1ccccc1
inactive: Potency [1] > 11.4 µM | activity change, negative = inhibition [2] -3.23% | Potency [3] | activity change, negative = inhibition [4] 6.33% | activity, negative = inhibition [5] 0.69% | Potency [6] > 46 µM | Potency [7] > 9.22 µM | Potency [8] | Potency [9]

O=C(O)[C@H]([C@H]1NCCS1)N1C(=O)c2ccccc2C1=O
active: Potency [3] 5.01 µM
inactive: Potency [1] > 11.4 µM | activity change, negative = inhibition [2] 20.1% | activity change, negative = inhibition [4] 8.05% | activity, negative = inhibition [5] 3.15% | Potency [6] > 46 µM | Potency [7] > 9.22 µM | Potency [8] | Potency [9]

NC1=C2NC=N[C@@H]2N(C/C=C\c2ccccc2)C=N1
inactive: Potency [1] > 11.4 µM | activity change, negative = inhibition [2] 1.36% | activity change, negative = inhibition [3] -12.4% [at 2.29 µM] | activity change, negative = inhibition [4] 4.81% | activity, negative = inhibition [5] 13.2% | Potency [6] > 46 µM | Potency [7] > 9.22 µM | Potency [8] | Potency [9]

Nc1ncnc2c1ncn2[C@H]1O[C@@H](CO)[C@@H](O)[C@H]1N
inactive: Potency [1] > 11.4 µM | activity change, negative = inhibition [2] -9.35% | Potency [3] | activity change, negative = inhibition [4] -3.9% | activity, negative = inhibition [5] 5.68% | Potency [6] > 46 µM | Potency [7] > 9.22 µM | Potency [8] | Potency [9]

O=[N+]([O-])/C=C\c1cc2ccccc2[nH]1
inactive: Potency [1] > 11.4 µM | activity change, negative = inhibition [2] -11.8% | activity change, negative = inhibition [4] 12.4% | activity, negative = inhibition [5] 23.3% | Potency [6] > 46 µM | Potency [7] > 9.22 µM | Potency [8] | Potency [9]
active: Potency [3] 1.26 µM

Cc1ccc(S(=O)(=O)Nc2ccccc2C(=O)c2ccc(C)c(C)c2)cc1
active: Potency [3] 0.631 µM
inactive: Potency [1] > 11.4 µM | activity change, negative = inhibition [2] 5.46% | activity change, negative = inhibition [4] 2.8% | activity, negative = inhibition [5] -2.64% | Potency [6] > 46 µM | Potency [7] > 9.22 µM | Potency [8] | Potency [9]

CCc1ncc(CO)n1Cc1cccc2ccccc12
inactive: Potency [1] > 11.4 µM | activity change, negative = inhibition [2] 11.3% | Potency [3] | activity change, negative = inhibition [4] 6.66% | activity, negative = inhibition [5] 10.1% | Potency [6] > 46 µM | Potency [7] > 9.22 µM | Potency [8] | Potency [9]

Cc1cc(Cc2cc(C)c(N)cc2N)c(N)cc1N
active: Potency [3] 2 µM
inactive: Potency [1] > 11.4 µM | activity change, negative = inhibition [2] -4.79% | activity change, negative = inhibition [4] -1.81% | activity, negative = inhibition [5] 1.49% | Potency [6] > 46 µM | Potency [7] > 9.22 µM | Potency [8] | Potency [9]

C[C@@H]1C[C@H](C)CN(S(=O)(=O)c2cc(Cl)c(Oc3ccc([N+](=O)[O-])cc3Cl)c(Cl)c2)C1
inactive: Potency [1] > 11.4 µM | activity change, negative = inhibition [2] 16.4% | Potency [3] | activity change, negative = inhibition [4] -22.6% | activity, negative = inhibition [5] 20.1% | Potency [6] > 46 µM | Potency [7] > 9.22 µM | Potency [8] | Potency [9]

Source: PubChem BioAssay (NCATS)
